We go through 11 molecules from PubChem BioAssay.

Assay [1] relates to Wnt5a (protein binding on small-molecule microarray). The experiment in a line: small molecules binding Wnt5a protein – biophysical, small-molecule microarray, 635/667 nm fluorescence, primary screen (AID 1142).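 Also: fluorescence read at 667 nm with signal to noise per printed feature.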 Particulars: 635 nm fluorescence, higher = more signal.
Assay [2] in a line: ATP-based viability of Huh7 replicon cells – cell-based, CellTiter-Glo luminescence, basal, 48 h, cytotoxicity control for HCV replication inhibitor project, primary screen (AID 1143).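 Also: Huh7 hepatoma cells carrying a hepatitis C replication reporter with no stimulus; test concentration not given here.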 As to conditions: higher = more signal, called active from +8 up or from −8 down.
A short description of assay [3]: Pseudomonas biofilm growth suppression – PAO1 strain, BacTiter-Glo luminescence, LB-PBS, primary screen (AID 1144). Particulars: P. aeruginosa PAO1 biofilm, 12 h, higher = more signal.
Assay [4] can be described thus: basal CRE-LacZ reporter activity in PC12 – cell-based, unstimulated, primary screen (AID 1145). Particulars: no forskolin, luminescence, 4.5 h, higher = more signal, called active from +8 up or from −8 down.
A short description of assay [5]: forskolin-driven CRE-LacZ activity in PC12 – cell-based, CRE-LacZ reporter, forskolin-stimulated, primary screen (AID 1146).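 Also: PC12 cells with 6xCRE LacZ reporter stimulated by forskolin 10 µM; beta-galactosidase reporter signal reflecting CREB driven transcription.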 Particulars: luminescence, 4.5 h, higher = more signal, called active from +8 up or from −8 down.
The target of assay [6] is Streptavidin (Streptomyces avidinii) (UniProt P22629). The experiment in a line: compounds binding control protein streptavidin – biophysical, small-molecule microarray, 635/667 nm fluorescence, artefact control for SMM compound annotation, primary screen (AID 1147).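 Also: signal reflects streptavidin binding to arrayed compounds as a control protein.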 Particulars: higher = more signal.
Chain of Streptavidin (Streptomyces avidinii) (P22629 whole entry, looked up): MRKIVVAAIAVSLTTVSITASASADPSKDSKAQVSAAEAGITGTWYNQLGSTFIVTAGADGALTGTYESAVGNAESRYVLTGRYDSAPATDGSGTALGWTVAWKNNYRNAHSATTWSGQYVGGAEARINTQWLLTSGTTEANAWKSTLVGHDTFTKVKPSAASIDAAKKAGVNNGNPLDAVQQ
A short description of assay [7]: probe aInhba binding on compound microarray – biochemical, small-molecule microarray, 635/667 nm fluorescence, primary screen (AID 1148).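 Also: score merges 667nm spot fluorescence with signal-to-noise for antibody binding to printed compounds.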 Particulars: higher = more signal.
The target in assay [8] is Torsin-1A (Homo sapiens) (UniProt O14656). The assay can be described thus: TOR1A wild-type binding on microarray – cell lysate, small-molecule microarray, lysate, 635/667 nm, primary screen (AID 1149). As to conditions: COS7 hTOR1A-WT lysate, 635 nm fluorescence, higher = more signal.
Chain of Torsin-1A (Homo sapiens) (O14656 whole entry, looked up): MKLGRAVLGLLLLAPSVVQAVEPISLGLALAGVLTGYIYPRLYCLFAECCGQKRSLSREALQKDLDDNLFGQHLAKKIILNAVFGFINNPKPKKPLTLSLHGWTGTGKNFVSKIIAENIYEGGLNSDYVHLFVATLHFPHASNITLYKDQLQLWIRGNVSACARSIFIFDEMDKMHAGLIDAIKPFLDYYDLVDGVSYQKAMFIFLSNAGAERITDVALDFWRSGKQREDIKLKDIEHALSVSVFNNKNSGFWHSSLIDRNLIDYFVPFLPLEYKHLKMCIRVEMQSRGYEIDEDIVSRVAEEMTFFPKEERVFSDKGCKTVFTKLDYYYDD
Assay [9] shares this target. The assay can be described thus: torsin A mutant lysate binding on microarrays – cell lysate, small-molecule microarray, COS7 lysate, 635/667 nm fluorescence, primary screen (AID 1150).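 Also: score pools 667 nm emission and signal to noise measuring lysate protein binding.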 Particulars: COS7 hTOR1A mutant lysate, 635 nm fluorescence, higher = more signal.
Assay [10] relates to Sonic hedgehog protein (Shh). The assay can be described thus: Sonic hedgehog microarray binding compounds – biochemical, small-molecule microarray, 635/667 nm fluorescence, primary screen (AID 1151).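 Also: Shh protein binding to compounds spotted on small-molecule microarray slides; score combines spot fluorescence intensity with signal-to-noise across triplicate slides.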 Particulars: 635 nm fluorescence, higher = more signal.

Active and inactive are the calls of the source. Unless noted, no rule for the calls is given here.

Take `CCOC(=O)C1=CCC(c2ccc(F)cc2)N(S(=O)(=O)c2ccc(C)cc2)C1` (stereo not given): the composite z-score was 0.0848 in [1]; 0.407 in assay [6]; -0.0963 in assay [7]; 0.827 in assay [8]; 0.203 in [9]; -0.282 in assay [10]. In addition, the z-score is -2.8 (inactive) in assay [2], 0.046 (inactive) in assay [3], 0.481 (inactive) in assay [4] and -0.323 (inactive) in [5].

Regarding `O=C1[C@H]2C=C(I)[C@H](C[C@@H]2OCCCCO)[C@@]12CO2`, the composite z-score was -0.163 in [1]; -0.162 in [6]; -0.025 in [7]; 0.953 in [8]; 0.625 in [9]; 0.745 in assay [10]. Also, the z-score in assay [2] was 0.634 (inactive); in assay [3] it was -0.0455 (inactive); in assay [4] it was -0.235 (inactive); in [5] it was 1.6 (inactive).

As for `CCCNC(=O)[C@@H]1c2ccccc2C(=O)N(Cc2ccccc2OC)[C@H]1c1ccc(CO)cc1`, the composite z-score in [1] was 0.304; in assay [6] it was 0.867; in assay [7], -0.0066; in assay [8], -0.3; in assay [9], 0.889; in assay [10], 1.52. In addition, the z-score was -0.67 (inactive) in assay [2], 0.376 (inactive) in [3], 0.001 (inactive) in [4] and -0.312 (inactive) in [5].

For `O=C1NC(=O)C2C1C=CC(C(O)c1ccc(I)cc1)N2Nc1ccccn1` (stereo not given), the composite z-score in assay [1] was -0.0488; in assay [6], 0.242; in assay [7] it was -0.0216; in assay [8], 0.282; in assay [9] it was 0.239; in assay [10] it was -0.0484. In addition, the z-score in assay [2] was 0.886 (inactive); in [3], -0.833 (inactive); in assay [4], 0.636 (inactive); in assay [5], 0.0542 (inactive).

Turning to `CCOc1ccc(N2C(=O)CSC2c2cccc([N+](=O)[O-])c2)cc1` (stereo not given), the composite z-score was 0.124 in [1]; 0.804 in assay [6]; -0.0448 in assay [7]; 0.331 in assay [8]; 0.731 in assay [9]; 0.0304 in [10]. Also, the z-score was -0.689 (inactive) in [2], -0.245 (inactive) in assay [3], -0.0243 (inactive) in assay [4] and -1.34 (inactive) in assay [5].

As to `[N-]=[N+]=NCc1ccccc1[C@@H]1OC(c2ccc(OCCCO)cc2)=N[C@]1(CCS(=O)(=O)c1ccccc1)C(=O)N1CCOCC1`, the composite z-score in assay [1] is 0.477; in [6] it was 1.5; in [7] it was 0.351; in [8] it was 0.796; in [9], 0.947; in assay [10] it was -0.149. Besides, the z-score in assay [2] is -4.07 (inactive); in assay [3], -0.344 (inactive); in assay [4] it was 1.59 (inactive); in assay [5] it was -1.08 (inactive).

As for `C=C(/C(=C/C[C@H](OC(=O)c1ccncc1)c1ccc(OCCO)cc1)c1cc(C(=O)OC)ccc1OC)C(C)C`, the composite z-score in assay [1] is -0.0134; in assay [6], 1.23; in assay [7], -0.016; in assay [8] it was -0.511; in [9], 0.284; in assay [10], 0.711. Moreover, the z-score in [2] was -3.91 (inactive); in [3], -0.518 (inactive); in [4], 3.9 (inactive); in assay [5], -0.359 (inactive).

Take `COC(=O)C[C@H]1O[C@@H](CCc2ccccc2)[C@@H](C)[C@@H]1[Si](C)(C)c1ccc(OC)cc1`: the composite z-score in assay [1] was 0.0073; in assay [6] it was -0.604; in assay [7] it was -0.0963; in [8] it was -0.247; in assay [9] it was -0.23; in assay [10], -0.243. The z-score was -1.76 (inactive) in assay [2], 0.315 (inactive) in [3], -0.87 (inactive) in [4] and -0.687 (inactive) in assay [5].

Turning to `[N-]=[N+]=Nc1ccccc1C[C@@]1(C(=O)N2CCCCC2)N=C(c2ccc(OCCCO)cc2)O[C@@H]1c1ccccc1`, the composite z-score came to 0.46 in assay [1]; 1.23 in assay [6]; 0.298 in [7]; 0.417 in assay [8]; 0.36 in assay [9]; 0.131 in assay [10]. Further, the z-score in [2] is -5.13 (inactive); in assay [3], -0.682 (inactive); in assay [4], 2.11 (inactive); in assay [5], -0.0605 (inactive).

With `C=CCC(OC(C)=O)[C@@H]1[C@@H](N(Cc2cc3ccccc3o2)C(=O)Cc2ccc(OC)cc2)c2cc(OCCCO)ccc2N1C(=O)c1ccc2ccccc2c1` (stereo not given in full), the composite z-score in assay [1] is -0.252; in [6], -0.277; in assay [7] it was -0.0791; in assay [8], -0.748; in assay [9], -0.502; in [10], 0.688. Also, the z-score was -1.58 (inactive) in assay [2], -0.352 (inactive) in [3], 1.41 (inactive) in assay [4] and 0.368 (inactive) in assay [5].

With `[N-]=[N+]=Nc1ccccc1C[C@]1(C(=O)N2CCCCC2)COC(c2ccc(OCCCO)cc2)=N1`, the composite z-score in assay [1] was 0.427; in assay [6], 1.22; in [7] it was 0.0108; in [8], 0.552; in assay [9], 0.742; in assay [10], -0.385. Besides, the z-score was -4.35 (inactive) in assay [2], 1.38 (inactive) in [3], 1.01 (inactive) in assay [4] and -0.57 (inactive) in assay [5].
